MgrA DNA FP = S. aureus MgrA-DNA binding modulation; inhibition, % (no concentration beside the values); fluorescence polarization; hit rate 0.13% among 84,000; in the data active = inhibition above about 30%, passing the limit was not always enough;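 also: higher means less MgrA bound to DNA so lower polarization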
Numbers stand for hits; i = inactive. Shown is part of a subset that was picked to be rich in hits.

SMILES | MgrA DNA FP
O=C1NC(=S)N/C1=C\c1cccc(OCc2ccc(F)cc2)c1 | i
CCCN1CC=C2C(C1)C(c1ccc(C(=O)OC)cc1)C(C#N)=C(N)C2(C#N)C#N (stereo not given) | i
COC(=O)c1ccccc1N(C)C(=O)c1cc2ccccc2oc1=O | i
CCSC(=C(C#N)C#N)c1cc2c([nH]1)CCCC2 | i
O=C(CSc1nnc(-c2ccoc2)c(-c2ccoc2)n1)c1ccc(N2CCCC2=O)cc1 | i
N#CC(C#N)=C(N)/C(C#N)=C/c1ccco1 | i
CC(C)(C)C(=O)C1C2C3COC(O3)C(=O)C2C2C=Cc3ccccc3N21 (stereo not given) | 42
c1coc(-c2nc3ccccc3nc2-c2ccco2)c1 | i
Cc1ccc(-c2ccc(/C=c3\sc4nc5ccccc5n4c3=O)o2)c(Br)c1 | i
CCC(=O)Nc1ccc(C(=O)CSc2ncc(C#N)c(N)n2)cc1OC | i
COC(=O)C(N=Cc1ccccc1)c1ccccc1 (stereo not given) | i
CCOc1cccc(=[O+]CC)c2c(C)oc(C)c12 | 63
O=C1C=C(C(F)(F)F)c2ccc(NC3CCCCC3)c3cccc1c23 | 56
C=Cc1c(C)/c2[n-]/c1=C\c1[n-]c(c(CC)c1C)/C=c1\[n-]c3c(c1C)C(=O)C(C(=O)[O-])C=3c1[n-]c(c(C)c1CCC(=O)[O-])\C=2.[Cu].[Na+].[Na+] (stereo not given) | 88
c1coc(CNc2c(-c3ccc(N4CCCC4)cc3)nc3cnccn23)c1 | i
CCCc1nc2ccccc2n1CC(=O)Nc1ccc(OC)cc1OC | i
COc1cc(/C=c2\sc3n(c2=NCCO)C(c2ccccc2)C(c2ccccc2)=NN=3)ccc1O (stereo not given) | i
C/C=C/c1c(F)c(F)c(Oc2ccc(OC)cc2)c(F)c1F | i
Cc1ccc(C)n1-c1sccc1C(=O)CC#N | i
CC(C)C1Nc2ccc(C(=O)O)cc2C2C=CCC21 (stereo not given) | i
N#C/C(=C\c1ccc(/C=C(\C#N)S(=O)(=O)c2ccccc2)cc1)S(=O)(=O)c1ccccc1 | i
COc1c(C(=O)O)cnc2cc(Cl)ccc12 | i
CCc1ccc(Sc2cc(C(=O)NCc3cccnc3)c3ccccc3n2)cc1 | i
Cc1nc2ccccn2c1-c1ccnn1C(=O)c1ccno1 | 41
CC1(C)CC(=O)C2=C(C1)OC(N)=C(C#N)C2c1ccccc1 (stereo not given) | i
SMILES | MgrA DNA FP
COc1ccc2c3c(cccc13)C(=O)CC2 | 69
O=C(Nc1ccc(N2CCCCC2)cc1)c1ccncc1 | i
CC12CC3(C(=O)Nc4ccc(Br)cc4)C1CCC23C (stereo not given) | i
c1cc(CNc2ccc(N3CCCC3)cc2)ccn1 | 96.8
O=C(O)C(Cc1ccccc1)NS(=O)(=O)c1cccc2cccnc12 (stereo not given) | i
CC(=O)c1ccc2c(c1)C1C=CCC1C(c1ccc(Cl)cc1Cl)N2 (stereo not given) | i
O=c1ccc(-c2cccs2)n[nH]1 | i
Cc1ccnc(NC(=O)c2ccc3c(c2)C(=O)N(Cc2ccco2)C3=O)c1 | 30
N#Cc1c(-c2ccco2)cc(-c2cccs2)[nH]c1=O | 55.2
O=C(O)c1cc(N2N=C(C(F)(F)F)/C(=C/c3ccc(-c4ccccc4)o3)C2=O)ccc1Cl | 58
C[N+]1(CCC(=O)NCc2ccccc2)CCCCC1 | i
CCOC(=O)C1=C(C)N=c2s/c(=C/c3ccc(OC)c(OC)c3)c(=O)n2C1c1ccc(OC(C)=O)c(OC)c1 (stereo not given) | i
Cc1ccc(N2C(=O)CC(C3=C(N4CCOCC4)CCCC3)C2=O)cc1 (stereo not given) | i
N#Cc1c(-c2ccccc2)cc(-c2ccco2)c(C#N)c1N | i
COC(=O)c1ccc2c3c(cccc13)CC2 | i
O=C(CSc1nnc(-c2ccoc2)c(-c2ccoc2)n1)c1ccc(-c2ccccc2)cc1 | 71
COC(=O)C(C(=O)OC)C(Nc1ccccc1)c1ccccc1 (stereo not given) | 101.2
CCN1C(=O)/C(=C/c2ccc(C(C)C)cc2)NC1=S | i
COC(=O)c1sccc1Oc1ccc(C(F)(F)F)cc1NC(=O)c1ccc(Cl)cc1 | i
C=C(C)C1Cc2cc3ccc(=O)oc3cc2O1 (stereo not given) | i
N#Cc1c(=O)n(O)c2ccccc2[n+]1[O-] | 49
CCOC(=O)c1c(-c2ccccc2)nc(=O)[nH]c1-c1ccc(-c2ccc(F)cc2)o1 | i
COc1ccc(CN(C(=O)CCN2C(=O)c3ccccc3S2(=O)=O)c2ccccc2O)cc1 | i
COc1ccc(C(=O)NCC(N)=O)cc1 | i
O=C(Nc1nc2ccccc2s1)c1cnccc1C(F)(F)F | i
SMILES | MgrA DNA FP
NC(=O)CC(c1ccccc1)c1ccc2c(c1)OCO2 (stereo not given) | i
CC(C)c1ccc(/C=C/C(=O)O)cc1 | i
Cc1ccc2oc(-c3ccc(NC(=O)C(F)(F)F)cc3)nc2c1 | i
N#C/C(=C\C=C\c1ccco1)C(N)=S | 100
COc1ccc(C2Sc3ccccc3N(CCN(C)C)C(=O)C2OC(C)=O)cc1 (stereo not given) | i
O=S(=O)(c1ccc2nsnc2c1)N1CCCCC1c1cccnc1 (stereo not given) | i
Cc1ccc(/C=C/C(=O)N2CCN(C(c3ccccc3)c3ccccc3)CC2)o1 | i
CSc1sc(Cl)c2c1C(=O)CC(C)(C)C2 | i
O=C(Nc1cccnc1Sc1ccc(Cl)cc1)C1CC1 | i
Cc1ccc(C)c(S(=O)(=O)n2nnc3ccccc32)c1 | i
CC1(C)CC(=O)C2=C(C1)NC1=C(C(=O)CC(C)(C)C1)C2c1cccs1 | i
Cn1c(NC(=O)Cc2ccc(F)cc2)nc2ccccc21 | i
COc1ccc(-c2ccc(/C=c3\sc4nc5ccccc5n4c3=O)o2)c([N+](=O)[O-])c1 | i
CN(C)/C=C/C=C/c1cc(=O)cc(/C=C/C=C/N(C)C)o1 | 100
O=C(O)C=Cc1ccc(O)c(O)c1 | i
CC(C)(C)n1ncc(C#N)c1N | i
CSc1nc(NC(=O)NS(=O)(=O)c2ccccc2C(F)(F)F)nc(-c2ccccn2)n1 | i
O=C(/C=C/c1ccccc1)NCc1nc2ccccc2[nH]1 | i
O=C(O)c1cc2c3c(c1)C1C=CCC1C(c1ccc(F)cc1)N3CC1CC=CC21 (stereo not given) | i
Cc1cccc2c1-c1sc(C(=O)NCCN(C)C3CCCCC3)cc1CO2 | i
COC(=O)C(NC(=O)Nc1ccccc1)C(C)C (stereo not given) | i
COCCOC(=O)C1=C(C)OC(N)=C(C#N)C1c1ccc(Br)cc1 (stereo not given) | i
CN1CCc2c(sc3[nH]c(=O)c4c(=S)nc(-c5ccco5)[nH]c4c23)C1 | i
COC(=O)c1ccc2c(=O)n(CCc3ccc(S(N)(=O)=O)cc3)c(SCC(=O)Nc3ccc(N(C)C)cc3)nc2c1 | i
FC(F)(F)c1cccc(-c2noc(-c3ccsc3)n2)c1 | i
SMILES | MgrA DNA FP
O=C(COc1ccccc1)ON1C(=O)CCC1=O | i
CCOC(=O)c1ccc(-c2ccc(/C=C3\C(=O)N(c4cccc(Cl)c4)N=C3C)o2)cc1 | i
Cc1nc2ccccc2n1C(F)(F)C(O)c1ccco1 (stereo not given) | i
CCc1ccc2c(c1)c1nnc(SCC(=O)c3ccc(OC)cc3)nc1n2C | i
O=C(c1ccccc1)c1ccc2nc(-c3ccco3)c(-c3ccco3)nc2c1 | 63
O=C(Nc1ccc2nc3c(=O)[nH]c(=O)[nH]c3nc2c1)C(F)(F)F | 57
O=C(Oc1ccc(C2Oc3ccccc3C3CC(c4ccc(Cl)cc4)=NN32)cc1)c1ccccc1 (stereo not given) | i
CCn1cc(CC(=O)O)c2ccccc21 | i
Cc1ccc(C)n1C(CC(=O)O)c1ccsc1 (stereo not given) | 61
CCOC(=O)Cc1cc(C)[nH]c1C(=O)OCC | i
CCOC(=O)CCc1n[nH]c(=O)[nH]c1=O | i
COC(=O)/C=C/c1cncc2ccccc12 | i
